# Experimental data: PubChem BioAssay
# Calls of active or inactive are those of the source.
# Experiments:
# [1] = target: Albumin (Bos taurus) (UniProt P02769); test: bovine serum albumin binders on microarray, profiling panel, artefact control for SMM control protein annotation, biochemical, small-molecule microarray, Alexa647 label, 635/667 nm fluorescence (AID 1118); details: BSA-A647 binding, fluorescence 635 nm, higher = more signal;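 note: score merges 667 nm emission intensity and signal-to-noise per printed compound spot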
# Albumin (Bos taurus), sequence (P02769 whole entry, looked up): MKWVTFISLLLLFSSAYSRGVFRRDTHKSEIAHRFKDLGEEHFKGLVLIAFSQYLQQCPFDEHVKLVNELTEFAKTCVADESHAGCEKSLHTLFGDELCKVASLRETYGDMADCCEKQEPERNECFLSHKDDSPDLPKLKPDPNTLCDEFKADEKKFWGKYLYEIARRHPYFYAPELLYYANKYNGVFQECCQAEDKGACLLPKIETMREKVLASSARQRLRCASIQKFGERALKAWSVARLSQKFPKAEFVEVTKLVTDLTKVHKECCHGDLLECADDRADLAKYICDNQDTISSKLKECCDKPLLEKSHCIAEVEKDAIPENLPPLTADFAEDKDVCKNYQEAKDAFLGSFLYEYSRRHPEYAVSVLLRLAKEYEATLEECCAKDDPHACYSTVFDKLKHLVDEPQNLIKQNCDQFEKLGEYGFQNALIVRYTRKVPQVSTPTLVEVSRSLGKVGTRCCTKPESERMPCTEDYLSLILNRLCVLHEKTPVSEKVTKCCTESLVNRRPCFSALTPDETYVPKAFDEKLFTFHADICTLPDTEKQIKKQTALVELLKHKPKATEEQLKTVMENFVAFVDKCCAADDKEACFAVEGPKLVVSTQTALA
# [2] = small-molecule microarray binders of probe aXIP, primary screen, biochemical, NeuroSMM set, 635/667 nm fluorescence (AID 1119); details: higher = more signal, called active from +8 up or from −8 down;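 note: probe is the protein aXip251-270 applied at 1 µg/mL to compound-printed slides; binding of probe to printed compounds measured as 667 nm fluorescence plus signal to noise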
# [3] = small-molecule binders of probe aNOTCH3, primary screen, biochemical, small-molecule microarray, 635/667 nm fluorescence (AID 1120); details: higher = more signal;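 note: probe is a biotin-tagged antibody raised against NOTCH3 rather than NOTCH3 protein; score merges spot fluorescence near 667 nm with spot signal to noise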
# [4] = small-molecule binders of probe aNOTCH2, primary screen, biochemical, small-molecule microarray, 635/667 nm fluorescence (AID 1121); details: higher = more signal;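 note: score merges feature fluorescence read at 667 nm with its signal to noise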
# [5] = target: Carbonic anhydrase 2 (Homo sapiens) (UniProt P00918); test: CAII small-molecule binders, profiling panel, biochemical, small-molecule microarray, Alexa647-labelled CAII (AID 1122); details: CAII-A647 binding fluorescence, higher = more signal
# [6] = COS7 lysate on small-molecule microarray, probe aHis, 635 nm (AID 1123); details: COS7 cell lysate, fluorescence, higher = more signal;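 note: z-score combines 667nm fluorescence intensity with signal-to-noise per printed compound spot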
# [7] = compound binding in COS7 lysate, probe aLAP1, primary screen, cell lysate, small-molecule microarray (AID 1124); details: probe aLAP1, fluorescence, higher = more signal;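 note: lysate comes from COS7 cells expressing LAP1 and is applied at 0.3 µg/mL; score merges spot fluorescence near 667 nm with signal-to-noise over triplicate slides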
# [8] = tested on: Sam68 (KHDRBS1); test: Sam68 small-molecule binders, primary screen, biochemical, small-molecule microarray, 635 nm fluorescence (AID 1125); details: small-molecule microarray binding, higher = more signal;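 note: score merges 667 nm channel intensity with signal to noise over triplicate slides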
# [9] = tested on: Chordin-like protein 2 (CHRDL2); test: CHRDL2 small-molecule binders, primary screen, biochemical, small-molecule microarray, 635 nm fluorescence (AID 1126); details: small-molecule microarray binding, fluorescence 635 nm; higher = more signal;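 note: printed compound slides probed with Chrdl2 protein at 4 µg/mL for 1 h at 4 C; score merges 667 nm emission intensity with signal to noise over three replicate slides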
# [10] = target: Concanavalin-A (Canavalia ensiformis) (UniProt P02866); test: ConA small-molecule binders, primary screen, artefact control for SMM control protein annotation, biochemical, small-molecule microarray, Alexa647 label, 635 nm (AID 1127); details: ConA-A647 binding fluorescence, higher = more signal;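 note: z combines 667 nm emission intensity with signal-to-noise across three replicate slides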
# Concanavalin-A (Canavalia ensiformis), sequence (P02866 whole entry, looked up): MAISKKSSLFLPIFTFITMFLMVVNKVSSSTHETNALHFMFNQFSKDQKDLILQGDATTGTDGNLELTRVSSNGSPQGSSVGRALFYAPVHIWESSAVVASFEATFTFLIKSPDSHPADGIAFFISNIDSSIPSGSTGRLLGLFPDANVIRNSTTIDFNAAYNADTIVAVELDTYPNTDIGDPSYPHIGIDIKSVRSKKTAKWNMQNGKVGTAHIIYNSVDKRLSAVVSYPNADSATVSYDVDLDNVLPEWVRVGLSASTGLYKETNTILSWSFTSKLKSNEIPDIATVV
# [11] = anti-His antibody binders, primary screen, artefact control for SMM control protein annotation, biochemical, small-molecule microarray, 635 nm fluorescence (AID 1128); details: anti-His Alexa647 antibody binding, higher = more signal;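 note: score merges feature fluorescence with signal-to-noise for each printed compound spot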
# [12] = tested on: Human papillomavirus type 1a E7 protein (residues 1-88); test: HPV1a E7 small-molecule binders, primary screen, biochemical, small-molecule microarray, residues 1-88, 635 nm (AID 1129); details: small-molecule microarray binding, fluorescence 635 nm; higher = more signal
# [13] = target: Focal adhesion kinase 1 (Homo sapiens) (UniProt Q05397); test: small-molecule microarray binders of FAK, primary screen, biochemical, 635/667 nm fluorescence, BSA, DTT (AID 1130); details: PTK2 binding, 635 nm fluorescence, higher = more signal;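 note: composite of spot emission at 667 nm and signal to noise over triplicate slides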
# Focal adhesion kinase 1 (Homo sapiens), sequence (Q05397 whole entry, looked up): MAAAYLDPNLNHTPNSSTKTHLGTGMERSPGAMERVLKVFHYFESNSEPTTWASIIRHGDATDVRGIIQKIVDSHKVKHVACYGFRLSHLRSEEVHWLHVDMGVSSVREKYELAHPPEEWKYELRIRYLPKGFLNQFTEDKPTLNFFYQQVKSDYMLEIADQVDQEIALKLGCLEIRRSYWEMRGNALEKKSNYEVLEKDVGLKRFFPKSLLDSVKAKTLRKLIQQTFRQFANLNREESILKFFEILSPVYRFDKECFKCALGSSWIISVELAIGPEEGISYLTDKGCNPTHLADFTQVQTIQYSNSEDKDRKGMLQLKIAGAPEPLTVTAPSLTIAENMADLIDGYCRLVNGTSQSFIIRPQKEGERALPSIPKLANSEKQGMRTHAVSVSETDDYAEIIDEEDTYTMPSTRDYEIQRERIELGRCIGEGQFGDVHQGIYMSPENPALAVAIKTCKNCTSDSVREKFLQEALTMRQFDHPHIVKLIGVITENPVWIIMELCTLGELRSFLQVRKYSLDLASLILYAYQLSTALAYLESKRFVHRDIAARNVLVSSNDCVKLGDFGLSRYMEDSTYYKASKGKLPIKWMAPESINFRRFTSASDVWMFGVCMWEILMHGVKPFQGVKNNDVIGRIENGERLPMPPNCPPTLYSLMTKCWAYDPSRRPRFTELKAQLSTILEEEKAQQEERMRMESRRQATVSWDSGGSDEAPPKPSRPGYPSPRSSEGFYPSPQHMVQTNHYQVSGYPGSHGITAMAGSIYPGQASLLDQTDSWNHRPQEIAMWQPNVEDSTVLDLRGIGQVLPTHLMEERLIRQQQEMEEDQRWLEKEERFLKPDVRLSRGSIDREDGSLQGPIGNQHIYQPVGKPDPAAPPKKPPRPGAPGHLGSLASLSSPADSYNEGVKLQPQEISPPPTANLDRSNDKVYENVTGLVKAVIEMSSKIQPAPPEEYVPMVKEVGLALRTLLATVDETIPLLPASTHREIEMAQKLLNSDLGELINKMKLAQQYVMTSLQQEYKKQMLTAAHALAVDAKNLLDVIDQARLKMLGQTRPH
# [14] = tested on: Fibrinogen (Alexa647-labelled); test: fibrinogen binders on compound microarrays, profiling panel, artefact control for SMM control-protein annotation, biochemical, small-molecule microarray, 635/667 nm fluorescence (AID 1131); details: fibrinogen-A647 binding fluorescence, higher = more signal;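 note: z-score merges 667 nm fluorescence with per-spot signal-to-noise over triplicate slides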
# [15] = target: Follistatin (Homo sapiens) (UniProt P19883); test: follistatin binders on small-molecule microarrays, primary screen, biochemical, small-molecule microarray, 635/667 nm fluorescence (AID 1132); details: FST binding, 635 nm fluorescence, higher = more signal
# Follistatin (Homo sapiens), sequence (P19883 whole entry, looked up): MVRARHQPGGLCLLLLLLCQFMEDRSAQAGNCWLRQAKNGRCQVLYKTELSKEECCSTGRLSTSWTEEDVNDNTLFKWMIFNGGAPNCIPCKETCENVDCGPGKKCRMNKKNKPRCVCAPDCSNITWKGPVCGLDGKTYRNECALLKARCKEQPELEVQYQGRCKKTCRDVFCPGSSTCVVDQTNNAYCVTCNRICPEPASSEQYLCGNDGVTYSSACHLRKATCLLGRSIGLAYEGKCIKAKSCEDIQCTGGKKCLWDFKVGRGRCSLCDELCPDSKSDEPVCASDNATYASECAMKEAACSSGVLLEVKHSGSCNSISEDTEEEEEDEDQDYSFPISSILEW
# [16] = target: Fibroblast growth factor 2 (Homo sapiens) (UniProt P09038); test: FGF2 binders on small-molecule microarrays, primary screen, biochemical, small-molecule microarray, 635/667 nm fluorescence (AID 1133); details: small-molecule microarray binding, FGF2, fluorescence 635/667; higher = more signal
# Fibroblast growth factor 2 (Homo sapiens), sequence (P09038 whole entry, looked up): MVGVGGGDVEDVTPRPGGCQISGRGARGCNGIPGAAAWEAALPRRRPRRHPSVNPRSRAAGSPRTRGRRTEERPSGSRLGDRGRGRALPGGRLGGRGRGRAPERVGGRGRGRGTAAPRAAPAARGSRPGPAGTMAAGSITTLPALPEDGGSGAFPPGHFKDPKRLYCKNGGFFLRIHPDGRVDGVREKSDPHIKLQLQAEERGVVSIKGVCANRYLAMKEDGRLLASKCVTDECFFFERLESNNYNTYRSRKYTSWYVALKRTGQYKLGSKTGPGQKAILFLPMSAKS
# [17] = mitochondrial membrane potential change in A549 cells, profiling panel, cell-based, JC-1 fluorescence, basal, 24 h, 100 nL (AID 1138); details: higher = more signal;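 note: A549 lung adenocarcinoma cells under basal conditions with no added stimulus; test concentration not given here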
# [18] = tested on: Lefty1; test: Lefty1 binders on small-molecule microarrays, primary screen, biochemical, small-molecule microarray, 635/667 nm fluorescence (AID 1139); details: small-molecule microarray binding, fluorescence 635/667; higher = more signal
# [19] = tested on: wheat germ agglutinin (Triticum aestivum), Alexa647-labelled; test: wheat germ agglutinin binders on compound microarrays, profiling panel, artefact control for SMM control-protein annotation, biochemical, small-molecule microarray, 635/667 nm fluorescence (AID 1140); details: WGA-A647 binding, 635 nm fluorescence, higher = more signal;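 note: score merges 667 nm feature emission with signal to noise over triplicate slides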
# [20] = target: Luciferin 4-monooxygenase (Photinus pyralis) (UniProt P08659); test: firefly luciferase enzyme inhibitors, primary screen, biochemical, luminescence, purified enzyme, 2006 set (AID 1141); details: SteadyGlo luminescence, 30 min, higher = more signal, called active from +8 up or from −8 down;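 note: cell-free assay with purified firefly luciferase at 100 ng per well in PBS; test concentration not given here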
# Luciferin 4-monooxygenase (Photinus pyralis), sequence (P08659 whole entry, looked up): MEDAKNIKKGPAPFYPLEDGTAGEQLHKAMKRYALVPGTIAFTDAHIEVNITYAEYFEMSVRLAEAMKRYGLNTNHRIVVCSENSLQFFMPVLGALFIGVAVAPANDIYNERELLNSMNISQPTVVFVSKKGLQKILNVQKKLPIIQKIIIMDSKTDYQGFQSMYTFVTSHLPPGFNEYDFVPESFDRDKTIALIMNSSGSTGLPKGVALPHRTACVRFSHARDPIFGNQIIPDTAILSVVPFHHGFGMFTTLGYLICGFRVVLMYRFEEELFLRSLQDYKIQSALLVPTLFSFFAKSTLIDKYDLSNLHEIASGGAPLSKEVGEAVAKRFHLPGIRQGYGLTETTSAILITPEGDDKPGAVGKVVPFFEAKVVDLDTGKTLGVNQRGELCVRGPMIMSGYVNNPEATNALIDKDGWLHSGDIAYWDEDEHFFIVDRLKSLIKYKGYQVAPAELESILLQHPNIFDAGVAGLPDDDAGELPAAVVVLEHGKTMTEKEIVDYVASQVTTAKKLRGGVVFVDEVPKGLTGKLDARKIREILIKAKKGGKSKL
Compound,composite z-score [1],composite Z-score [2],composite z-score [3],composite z-score [4],composite z-score [5],composite z-score [6],composite z-score [7],composite z-score [8],composite z-score [9],composite z-score [10],composite z-score [11],composite z-score [12],composite z-score [13],composite z-score [14],composite z-score [15],composite z-score [16],z-score [17],composite z-score [18],composite z-score [19],z-score [20]
CCCCC(=C=CC[C@H](O)c1ccc(OCCO)cc1)CCO,0.837,0.0311 (inactive),-0.121,-0.0795,0.694,1.55,0.251,0.195,-1.13,-0.727,-0.582,0.0547,0.0832,-1.64,-0.232,-0.674,0.25,0.282,0.717,-0.98 (inactive)
COC(=O)[C@]1(CCS(=O)(=O)c2ccccc2)N=C(c2ccc(OCCCO)cc2)O[C@@H]1c1ccccc1N=[N+]=[N-],-0.325,0.0652 (inactive),0.359,0.142,0.78,2.93,0.612,1.29,0.412,1.19,3.54,1.27,0.263,0.906,1.39,1.75,-0.447,0.387,1.09,-1.32 (inactive)
O=c1cccc(-c2ccc([N+](=O)[O-])cc2)o1,-0.293,0.46 (inactive),0.0692,-0.154,0.365,0.403,0.633,0.795,0.075,-0.549,0.504,0.963,0.21,-0.301,1.28,1.05,-0.233,1.4,0.301,1.68 (inactive)
CCOC(=O)C=Cc1cccc(C)c1O,-0.268,-0.352 (inactive),-0.0881,-0.114,0.422,-0.15,0.514,-0.0261,-0.0961,0.0646,0.0346,-0.0448,0.617,0.252,0.208,0.0326,-1.56,-0.0408,-0.399,-9.24 (active)
COC(=O)C1=CC(CCCO)=CC(c2cccs2)N(C)C=C1C(=O)OC (stereo not given),0.445,0.156 (inactive),-0.0879,-0.115,0.869,1.17,-0.371,-0.213,-0.44,0.34,0.15,-0.5,0.143,-0.198,-0.344,-0.498,0.0963,-0.307,0.507,-0.674 (inactive)
